PG9 Ab binder: binders of HIV-1 gp120 antibody PG9, primary screen, biochemical, TR-FRET. TR-FRET gp120-PG9 antibody binding. hit rate 0.43% among 360,000. AID 624416, 2012. inhibition, % at 6.7 µM. HIV-1 gp120 / PG9 antibody interaction; in the data active = inhibition above about 8.5%
bovine MsrA act: bovine MsrA enzyme activators, primary screen, biochemical, absorbance, HTS; Methionine sulfoxide reductase A (Bos taurus); purified bovine MsrA, absorbance read-out; activation, % at 10.6 µM; hit rate 0.3% among 360,000; AID 602163, 2012; in the data active = activation above about 7.5%;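 also: 0% = vehicle and 100% = reference activator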
HGIII-sPLA2 inh: human group III sPLA2 inhibitors, primary screen, biochemical, QFRET, BODIPY PC-A2 liposome substrate. QFRET BODIPY PC-A2 liposome hydrolysis, fluorescence. inhibition, % at 12.2 µM. hit rate 0.56% among 370,000. AID 743126, 2013;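 active = inhibition above mean plus 3 SD of compounds lying within the high and low control bounds, cut at about 19% in these data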;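 also: 0% = median of test compound wells and 100% = no enzyme DMSO wells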
Target sequence (Q9NZ20 whole entry, looked up): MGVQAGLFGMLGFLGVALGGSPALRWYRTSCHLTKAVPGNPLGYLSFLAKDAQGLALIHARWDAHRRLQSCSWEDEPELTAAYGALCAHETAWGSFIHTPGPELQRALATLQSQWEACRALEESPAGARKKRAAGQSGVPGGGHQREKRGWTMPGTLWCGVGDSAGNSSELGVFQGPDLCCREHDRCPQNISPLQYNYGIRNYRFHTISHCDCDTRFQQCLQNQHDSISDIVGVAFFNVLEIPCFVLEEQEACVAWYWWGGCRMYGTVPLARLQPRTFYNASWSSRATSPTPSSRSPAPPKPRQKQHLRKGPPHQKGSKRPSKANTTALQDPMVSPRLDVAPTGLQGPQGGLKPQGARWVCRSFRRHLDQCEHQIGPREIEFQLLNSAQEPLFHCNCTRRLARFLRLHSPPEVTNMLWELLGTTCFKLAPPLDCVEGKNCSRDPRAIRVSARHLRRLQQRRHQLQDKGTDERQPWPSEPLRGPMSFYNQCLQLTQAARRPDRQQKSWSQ
rCAG binder: binders of r(CAG) RNA repeats, primary screen, biochemical, fluorescence; r(CAG) RNA repeat, TO-PRO-1 dye displacement fluorescence; inhibition, % at 3 µM; hit rate 1.3% among 370,000; AID 651821, 2012;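 active = inhibition above the plate cutoff, the mean of all test compounds on that plate plus 3 SD, cut at about 35% in these data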;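 also: 0% = DMSO alone and 100% = 100 µM mitoxantrone as full dye displacement; higher means more dye released from RNA so lower well fluorescence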
MsrA inh: bovine MsrA enzyme inhibitors, primary screen, biochemical, absorbance, HTS; purified bovine MsrA, absorbance read-out; inhibition, % at 15.5 µM; hit rate 0.75% among 360,000; Methionine sulfoxide reductase A (Bos taurus); in the data active = inhibition above about 4.5%;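 also: 0% = vehicle wells with enzyme and 100% = reference inhibitor wells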
rCAG binder conf: small molecules binding CAG repeat RNA – biochemical, fluorescence, confirmation. shares compounds with rCAG binder. r(CAG) RNA repeat, TO-PRO-1 dye displacement fluorescence. inhibition, % at 3 µM. hit rate 70% among 4,300;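 active = inhibition above a per-plate cutoff, the mean inhibition of sample wells plus 3 SD, cut at about 35% in these data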;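 also: loss of TO-PRO-1 fluorescence as compound displaces dye from 1x1 AA loop RNA; 0% = DMSO only wells and 100% = 100 µM mitoxantrone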
DNA CAG counter: displacement of TO-PRO-1 from CAG DNA duplex, counter-screen for rCAG RNA repeat binder project, biochemical, fluorescence, TO-PRO-1 dye, d(CAG) DNA oligo | shares compounds with rCAG binder | d(CAG) DNA oligo TO-PRO-1 dye displacement | inhibition, % at 3 µM | hit rate 94% among 4,300 | AID 652068, 2013;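 active = inhibition above its plate's cutoff, the mean test-well inhibition plus 3 SD, cut at about 4.8% in these data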;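 also: 0% = DNA dye mix with DMSO and 100% = 100 µM mitoxantrone; hits displace the dye from DNA and so lower well fluorescence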
dCAG dye DR: inhibitors of DNA CAG/GTC TO-PRO-1 complex, dose response, counter-screen for rCAG RNA repeat binder project, biochemical, fluorescence, TO-PRO-1 dye; shares compounds with rCAG binder; DNA CAG/GTC duplex TO-PRO-1 dye displacement fluorescence; IC50, µM; hit rate 20% among 250; AID 686960, 2013; in the data active = IC50 below about 10 µM
* = called active by the depositor; . = not tested or not shown. Most compounds without a hit are left out; they make up all but 3.2% or so of the library.

SMILES | PG9 Ab binder | bovine MsrA act | HGIII-sPLA2 inh | rCAG binder | MsrA inh | rCAG binder conf | DNA CAG counter | others
C=CCOC(=O)C1=C(C)N=c2s/c(=C3\C(=O)N(CC(=O)O)c4ccccc43)c(=O)n2C1c1ccc(OC)cc1 (stereo not given) | 0 | -1 | 4 | 12 | 0 | . | .
COC(=O)[C@]12C[C@H](CC(=O)N3CCC(c4ccccc4)CC3)C(=O)N(CCc3ccc(OC)c(OC)c3)C1=C[C@H](C(C)C)O[C@@H]2C1CC1 | . | . | -4 | 6 | . | . | .
Cc1ccc(C)n1NC(=O)c1ccccc1O | -1 | -5 | 2 | 36* | 1 | 22 | 13*
Cc1ccc(N2C(=O)/C(=C/c3cccnc3)SC2=S)cc1 | 0 | 1 | 6 | 1 | 0 | . | .
CCCC[C@@H]1C=C(C(=O)O)[C@H](c2ccc(CC)cc2)N1S(=O)(=O)c1ccc(C)cc1 | 0 | -7 | -22 | 66* | -1 | 49* | 15*
CCCCOc1ccc(C(=O)NC2CCCCN(Cc3ccc(Cl)cc3)C2=O)cc1 (stereo not given) | . | . | -2 | 2 | . | . | .
COc1cc(/C=C/C(=O)c2ccc(NS(=O)(=O)c3ccc(C)cc3)cc2)ccc1OC(F)F | 0 | -3 | -37 | 19 | 2 | . | .
Cc1ccc(C)c(S(=O)(=O)Nc2nc(C)c(C(=O)Nc3ccccc3)s2)c1 | 1 | -10 | -28 | 46* | 2 | 36* | 9.0*
CCn1c(Cc2cccs2)nnc1SCC(=O)Nc1ccccc1-c1ccccc1 | . | . | -6 | 1 | . | . | .
COC(=O)[C@H]1C[C@@]2(n3ccc4ccccc43)c3ccccc3N(S(=O)(=O)c3ccccc3)[C@H]2N1 | . | . | -6 | 4 | . | . | .
COc1ccccc1NC(=O)Nc1nc(CC(=O)N2CCN(c3ccccc3F)CC2)cs1 | -1 | -9 | -14 | 4 | -1 | . | .
O=C1NN(c2cccc(Br)c2)C(=O)/C1=C\c1ccc(O)cc1 | -6 | -5 | -11 | 72* | 2 | 27 | 11*
O=C(Nc1cccc(C(=O)O)c1)/C(=C\c1cccc([N+](=O)[O-])c1)NC(=O)c1ccc(Br)cc1 | 0 | 1 | -16 | 25 | 1 | . | .
O=[N+]([O-])c1ccc(-c2nc(Nc3cccc(O)c3)c3ccccc3n2)cc1 | 0 | 5 | -36 | 48* | 1 | 28 | 13*
CCOc1ccc(C(=O)Oc2cc(C)[nH]c(=O)c2[N+](=O)[O-])cc1 | -2 | 1 | 12 | 74* | 1 | 0 | -1
O=C(O)c1ccccc1NC(c1ccccc1)c1ccc(Cl)cc1 (stereo not given) | -2 | 0 | -43 | 58* | 0 | 54* | 11* | dCAG dye DR=>30
CC(C)S(=O)(=O)c1nsc2nc(=O)c(/C=C3\C=Nc4ccccc43)c(N)n12 | -2 | -2 | -49 | 88* | 1 | 85* | 55*
O=C1/C(=C/c2cccnc2)SC(=S)N1NS(=O)(=O)c1ccccc1 | -3 | -5 | -5 | 14 | 3 | . | .
CCc1nc(N)c(C#N)c(-c2ccc(OC)c(OC)c2)c1C | 1 | 3 | 0 | -4 | 0 | . | .
CCNc1ccc(Br)cc(C(=O)/C=C/c2ccccc2Cl)c1=O | 2 | -2 | 3 | 46* | 2 | 34 | 15*
Cc1ccc(-c2csc(NC(=O)c3ccccc3F)c2C(=O)O)cc1 | 0 | -2 | 0 | 42* | 2 | 29 | 4.6*
Cc1ccc(C)c(OCC(=O)Nc2cc(NC(=O)COc3cc(C)ccc3C)cc(C(=O)O)c2)c1 | 0 | 2 | -25 | 49* | 2 | 77* | 41*
Cc1ccc(C(=O)CCC(=O)Nc2ccc(Cl)c(S(=O)(=O)Nc3cccc(Cl)c3)c2)cc1 | 0 | -13 | -40 | 35* | 1 | 35* | 12*
CC(C)(C)c1ccc(NC(=O)C2=CC=CN3CCS(=O)(=O)N=C23)cc1 | 0 | -2 | 11 | 1 | 1 | . | .
CC(C)(C)NC(=O)NC(=O)COC(=O)c1cccc(NS(=O)(=O)c2ccc(F)c(F)c2)c1 | -2 | -5 | -53 | 16 | -2 | . | .
SMILES | PG9 Ab binder | bovine MsrA act | HGIII-sPLA2 inh | rCAG binder | MsrA inh | rCAG binder conf | DNA CAG counter | others
CCc1ccc(N=C2NC(=O)/C(=C/c3cc(OC)c(O)c(OC)c3)S2)cc1 | -1 | 0 | -30 | 42* | 2 | 40* | 16*
O=C(O)c1ccc(Cl)c(S(=O)(=O)N(Cc2ccccc2)c2ccccc2Cl)c1 | -1 | -3 | -45 | 73* | 0 | 68* | 22*
CCNC(=S)NNC(=O)c1cc(-c2cccc(OC)c2)nc2ccccc12 | -1 | -2 | 12 | 11 | -1 | . | .
CC1CCN(C(=O)c2ccc3c(c2)C(=O)c2ccccc2-3)CC1 | -2 | -3 | -1 | 1 | 1 | . | .
Clc1cccc(Cc2c(-c3cccc(Cl)c3)nc3ccc(Br)cn23)c1 | 6 | -2 | -5 | 10 | 0 | . | .
NC(=O)c1ncn([C@@H]2O[C@H](C(=O)N[C@H](Cc3c[nH]c4ccccc34)C(=O)N3CCN(C(=O)C4CC4)CC3)[C@@H](O)[C@H]2O)n1 | 0 | . | 7 | 1 | 4 | . | .
NC(CSCc1ccccc1Cl)C(=O)O (stereo not given) | 0 | -1 | 9 | 1 | 1 | . | .
CCOC(=O)c1ccccc1NC(=O)Cc1c(C(=O)O)n(C)c2ccccc12 | 0 | 0 | -14 | 37* | -1 | 25 | 4
Cc1cc(C(=O)OCC(=O)NC2CCCC2)c2ccccc2n1 | 0 | -2 | -2 | -3 | 0 | . | .
O=C1/C(=C/c2ccco2)SC(=S)N1CCC(=O)N1CCCCC1CCO (stereo not given) | -2 | -5 | -5 | 25 | 1 | . | .
O=C(Nc1ccccc1C(=O)O)c1ccc(Br)c(S(=O)(=O)NCc2ccccc2)c1 | -1 | -1 | -38 | 73* | 0 | 61* | 22*
CCCCC[C@@H]1C=C(C(=O)O)[C@H](c2ccc(CC)cc2)N1S(=O)(=O)c1ccc(C)cc1 | -1 | -4 | 4 | 8 | 1 | . | .
C/C(C=NNC(=O)CSc1nnc(-c2ccccc2)n1-c1ccc(C)cc1)=C\c1ccco1 | . | . | -10 | 10 | . | . | .
COc1cc(NS(=O)(=O)c2ccc(NC(=O)c3ccc(Cl)cc3Cl)cc2)ncn1 | -1 | -1 | -21 | 19 | 0 | . | .
CS(=O)(=O)N(Cc1ccccc1)c1ccc(C(=O)Nc2ccccc2Sc2ccccc2)cc1 | 0 | -5 | 2 | -1 | 0 | . | .

Screening data: PubChem BioAssay, The Scripps Research Institute Molecular Screening Center
